# Data as given in PubChem BioAssay (Tox21).
# Inconclusive results are not listed. Unmarked numbers belong to inactive results. Calls of active or inactive are those of the source. Calls come from the whole dose curve; as a rule, active = well fitted curve in the direction sought with a large enough effect in the repeat runs; inconclusive = weak or mixed curves; inactive = no such curve, though single readings can be large; an effect the other way counts as inactive or inconclusive.
# Experiment: A CellTox Green Cytotoxicity Assay to monitor cytotoxicity in HEK293 cells - 16 hour (AID 1224888); note: nearly all actives have a fitted effect of over 35% in size
# Conditions: CellTox Green fluorescence; series mostly up to 76.8 µM; activity change: at the top concentration
# Method in brief: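 HEK293 cells, 600/well, were preincubated 5 hours and then exposed to compounds at 37 C for up to 40 hours. A cell-impermeant cyanine dye staining dead-cell DNA was read by fluorescence at 0, 8, 16, 24, 32 and 40 h time points.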
# % is set by controls: 0 for no effect and ±100 for the full control effect.
row,Compound,activity change
1,CN1CCCN=C1COC(=O)C(O)(c1ccccc1)C1CCCCC1 (stereo unspecified),"-2.58% [at 35.3 µM, stronger effect = higher value]"
2,CC(C)=CCC1C(=O)N(c2ccccc2)N(c2ccccc2)C1=O,"1.68% [at 35.3 µM, stronger effect = higher value]"
3,CCn1cc(C(=O)O)c(=O)c2cc(F)c(N3CCNCC3)cc21,"-1.95% [at 35.3 µM, stronger effect = higher value]"
4,O=C1Cc2ccccc2N1c1c(Cl)cccc1Cl,-5.81%
5,COc1ccccc1N1CCN(CC(O)COc2cccc3ccccc23)CC1 (stereo unspecified),"2.25% [at 35.3 µM, stronger effect = higher value]"
6,COc1ccccc1Oc1c(NS(=O)(=O)c2ccc(C(C)(C)C)cc2)nc(-c2ncccn2)nc1OCCO,"1.79% [at 35.3 µM, stronger effect = higher value]"
7,C[C@@H](O)[C@H]1C(=O)N2C(C(=O)O)=C([C@H]3CCCO3)S[C@H]12,"1.65% [at 35.3 µM, stronger effect = higher value]"
8,CCC(=O)OC,-5.95%
9,CCCCCCCCCI,-6.51%
10,C[C@@]12CCC[C@H]1[C@@H]1CC[C@H]3C[C@@H](O)CC[C@]3(C)[C@H]1CC2,"-8.2% [at 35.3 µM, stronger effect = higher value]"
11,O=[N+]([O-])c1ccc(O/N=C/c2cc(Br)c(O)c(Br)c2)c([N+](=O)[O-])c1,-4.03%
12,CC[C@]1(O)C[C@H]2CN(CCc3c([nH]c4ccccc34)[C@@](C(=O)OC)(c3cc4c(cc3OC)N(C=O)[C@H]3[C@@](O)(C(=O)OC)[C@H](OC(C)=O)[C@]5(CC)C=CCN6CC[C@]43[C@@H]65)C2)C1,"-0.846% [at 35.3 µM, stronger effect = higher value]"
13,O=Cc1c2ccccc2c(Cl)c2ccccc12,"-4.56% [at 35.3 µM, stronger effect = higher value]"
14,CCCCCCCC/C=C\CCCCCCCCO,0.092%
15,Nc1nnc(-c2ccc([N+](=O)[O-])o2)o1,-3.25%
16,CC1(C)[C@@H](OC(=O)CCC(=O)O)CC[C@]2(C)[C@H]3C(=O)C=C4[C@@H]5C[C@@](C)(C(=O)O)CC[C@]5(C)CC[C@@]4(C)[C@]3(C)CC[C@@H]12,"-10.1% [at 35.3 µM, stronger effect = higher value]"
17,FC(F)(F)c1ccccc1Cl,-14.7%
18,Nc1cccc2c1CN(C1CCC(=O)NC1=O)C2=O (stereo unspecified),"-0.655% [at 35.3 µM, stronger effect = higher value]"
19,Cc1ccc(C(C)(C)O)cc1,-10.6%
20,CC/C=C1/OC(=O)c2ccccc21,15.4%
21,O=c1cc(-c2ccccc2)oc2cc(O)cc(O)c12,-10.3%
22,CN1C(=O)c2ccccc2C1=O,-10.6%
23,CCN(CC)CCNC(=O)COc1ccc(OC)cc1,"1.42% [at 35.3 µM, stronger effect = higher value]"
24,CCOc1ccccc1O[C@H](c1ccccc1)[C@H]1CNCCO1,"7.29% [at 35.3 µM, stronger effect = higher value]"
25,CC(=O)N/N=C/c1ccc([N+](=O)[O-])o1,"-0.139% [at 35.3 µM, stronger effect = higher value]"
26,CCC1NC(=O)c2cc(S(N)(=O)=O)c(Cl)cc2N1 (stereo unspecified),"-11% [at 35.3 µM, stronger effect = higher value]"
27,CCC1CO1 (stereo unspecified),1.15%
28,Oc1ccc(Cl)c2cccnc12,"4.45% [at 35.3 µM, stronger effect = higher value]"
29,O=C(O)c1ccc(OCCCOc2ccc(C(=O)O)cc2)cc1,"2.03% [at 35.3 µM, stronger effect = higher value]"
30,CC1=Nc2ccc3ccccc3c2C1(C)C,17.6%

# Experiment: qHTS RealTime-Glo MT Cell Viability Assay in HepG2 cells - 0 hour (AID 1224889); note: nearly all actives have a fitted effect of over 50% in size
# Conditions: RealTime-Glo luminescence; series mostly up to 76.8 µM; activity change, negative = cytotoxicity: at the top concentration
# Method in brief: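 Real-time, nonlytic viability: 600 HepG2 cells/well mixed with NanoLuc enzyme plus prosubstrate; 5 h settle, compound (DMSO) added by pintool; luminescence monitored over 40 h at 37 C.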
Compound,"activity change, negative = cytotoxicity",Potency
CN1CCCN=C1COC(=O)C(O)(c1ccccc1)C1CCCCC1 (stereo unspecified),11.2% [at 35.3 µM],–
CC(C)=CCC1C(=O)N(c2ccccc2)N(c2ccccc2)C1=O,-24.7% [at 35.3 µM],–
O=C1Cc2ccccc2N1c1c(Cl)cccc1Cl,-18.3%,–
O=C1c2ccccc2C(=O)C1c1nc2ccccc2c(Br)c1O,0.284%,–
COc1ccccc1Oc1c(NS(=O)(=O)c2ccc(C(C)(C)C)cc2)nc(-c2ncccn2)nc1OCCO,0.898% [at 35.3 µM],–
C[C@@H](O)[C@H]1C(=O)N2C(C(=O)O)=C([C@H]3CCCO3)S[C@H]12,1.25% [at 35.3 µM],–
CCC(=O)OC,0.0525%,–
CCCCCCCCCI,12%,–
Clc1ccc(Nc2nnc(Cc3ccncc3)c3ccccc23)cc1,-3.1% [at 35.3 µM],–
O=[N+]([O-])c1ccc(O/N=C/c2cc(Br)c(O)c(Br)c2)c([N+](=O)[O-])c1,-17.8%,–
CCOC(=O)c1ccc(I)cc1,-0.283%,–
COC(=O)[C@H]1[C@H]2C[C@@H]3c4[nH]c5cc(OC)ccc5c4CCN3C[C@H]2C[C@@H](OC(=O)/C=C/c2ccc(O)c(OC)c2)[C@@H]1OC,-1.82% [at 35.3 µM],–
CC[C@]1(O)C[C@H]2CN(CCc3c([nH]c4ccccc34)[C@@](C(=O)OC)(c3cc4c(cc3OC)N(C=O)[C@H]3[C@@](O)(C(=O)OC)[C@H](OC(C)=O)[C@]5(CC)C=CCN6CC[C@]43[C@@H]65)C2)C1,-3.49% [at 35.3 µM],–
CCCCCCCC/C=C\CCCCCCCCO,1.55%,–
Nc1nnc(-c2ccc([N+](=O)[O-])o2)o1,-1.22%,–
CC1(C)[C@@H](OC(=O)CCC(=O)O)CC[C@]2(C)[C@H]3C(=O)C=C4[C@@H]5C[C@@](C)(C(=O)O)CC[C@]5(C)CC[C@@]4(C)[C@]3(C)CC[C@@H]12,-29% [at 35.3 µM],–

Compound,"activity change, negative = cytotoxicity",Potency
FC(F)(F)c1ccccc1Cl,9.58%,–
Nc1cccc2c1CN(C1CCC(=O)NC1=O)C2=O (stereo unspecified),-0.12% [at 35.3 µM],–
CCCCN1CCCC1C(=O)Nc1c(C)cc(C)cc1C (stereo unspecified),-0.655% [at 35.3 µM],–
Cc1ccc(C(C)(C)O)cc1,11.4%,–
OCCOCC#CCOCCO,4.03%,–
CN1C(=O)c2ccccc2C1=O,7.01%,–
CCN(CC)CCNC(=O)COc1ccc(OC)cc1,-0.335% [at 35.3 µM],–
CC(=O)N/N=C/c1ccc([N+](=O)[O-])o1,7.76% [at 35.3 µM],–
C[C@]12CC[C@@H]3c4ccc(O)cc4CC[C@H]3[C@@H]1CC[C@@H]2OC(=O)CCC1CCCC1,–,inactive
CCC1NC(=O)c2cc(S(N)(=O)=O)c(Cl)cc2N1 (stereo unspecified),-5.28% [at 35.3 µM],–
CCC1CO1 (stereo unspecified),4.39%,–
CC(C)(C)C(=O)C(=O)O,-4.66%,–
Oc1ccc(Cl)c2cccnc12,-3.13% [at 35.3 µM],–
O=C(O)c1ccc(OCCCOc2ccc(C(=O)O)cc2)cc1,2.78% [at 35.3 µM],–
CC1=Nc2ccc3ccccc3c2C1(C)C,8.22%,–
